Drawing on PubChem BioAssay (NCATS), this text covers Potency and activity change, negative = cytotoxicity for 34 molecules.

Results filed as inconclusive are left out. Entries that show only a call come without a potency. Active and inactive are the calls of the source. Calls follow the shape of the dose curve; as a rule, active = well fitted cell-killing curve with a large enough effect; inconclusive = small, poorly fitted or top-dose-only effect, or effect the other way; inactive = flat fitted curve, though single readings scatter. Where a SMILES comes first, the peptide text is derived from it. [ ]: non-standard residue; d: D form. Ala(indol-2-yl) = N[C@@H](Cc1cc2ccccc2[nH]1)C(=O)O; Aib = CC(C)(N)C(=O)O
Potency is read from the fitted curve at half-maximal effect.

The first assay deals with Hek293T. Put plainly: Primary qHTS to identify gynecologic anti-cancer compounds using libraries of approved drugs and bioactive compounds (AID 1345084). Also: nearly all actives have a fitted effect of over 55% in size. As to conditions: Gynecologic cancer cell panel viability, ATPlite luminescence, 48 h, control line for the selectivity index; series mostly up to 57.5 µM. An outline of the steps: (§1)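 ATP-based viability (ATPlite), 1,000 cells/well, 16 h pre-incubation, 48 h compound at 37 C, 5% CO2, 15 min RT before read.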
A general note: In qHTS, concentration-response curves come from the screen itself.
For `N#CC(O[C@@H]1O[C@H](CO)[C@@H](O)[C@H](O)[C@H]1O)c1ccccc1` (stereo not given in full), the Potency result was “inactive”.
With `COC1CC(O[C@H]2CC[C@]3(C)C4CC[C@]5(C)[C@@H](C6=CC(=O)OC6)[C@@H](OC(C)=O)C[C@]5(O)C4CC[C@@H]3C2)OC(C)C1O` (stereo not given in full), the Potency was 1000 nM (active).
Take `CC(=O)O[C@H]1CN2CCC1CC2`: the Potency entry is “inactive”.
The same measure, in the same setting: in the case of `CC(=O)OC[C@]12C[C@H](O)C(C)=C[C@H]1O[C@@H]1[C@H](O)[C@@H](OC(C)=O)[C@@]2(C)[C@]12CO2` it was 89.1 nM (active).
As for `CC[C@@H]1C[C@H]2CC[C@H](O2)[C@H](C)C(=O)O[C@@H](C)C[C@@H]2CC[C@@H](O2)[C@@H](C)C(=O)O[C@H](CC)C[C@H]2CC[C@H](O2)[C@H](C)C(=O)O[C@@H](C)C[C@@H]2CC[C@@H](O2)[C@@H](C)C(=O)O1`, the Potency was 631 nM (active).

For another assay, the system named is JEG-3. The description is as above. The settings on record: Gynecologic cancer cell panel viability, ATPlite luminescence, 48 h; series mostly up to 57.5 µM. The essentials:
as §1
As to `O=C(OC[C@H]1O[C@@H](Oc2ccc(O)cc2CO)[C@H](O)[C@@H](O)[C@@H]1O)c1ccccc1`, the Potency entry is “inactive”.
Consider `CC(C)(NC(=O)[C@@H](N)Cc1ccc(O)cc1)C(=O)N[C@@H](Cc1cc2ccccc2[nH]1)C(=O)N[C@@H](Cc1ccccc1)C(=O)O` (H-Y[Aib][Ala(indol-2-yl)]F-OH), for which the activity change, negative = cytotoxicity is -21.6% [at 11.6 µM] (inactive).
Turning to `C=C1[C@@H](C)[C@H]2[C@H](Cc3ccccc3)NC(=O)[C@]23[C@H](OC(C)=O)/C=C/[C@](C)(O)C(=O)[C@@H](C)C/C=C/[C@H]3[C@@H]1O`, the Potency entry is “inactive”.
As to `COc1ccc2c3c([nH]c2c1)C(C=C(C)C)N1C(=O)C2CCCN2C(=O)C1C3` (stereo not given), the Potency result is “inactive”.
Still for that read-out and setting: then `CC(=O)OC[C@]12C[C@H](OC(=O)CC(C)C)C(C)=C[C@H]1O[C@@H]1[C@H](O)[C@@H](OC(C)=O)[C@@]2(C)[C@@]12CO2`, with 1 µM (active).
As to `CC1=C[C@H]2O[C@@H]3C[C@H]4OC(=O)/C=C/C=C/C(=O)OCC/C(C)=C/C(=O)OC[C@@]2(CC1)[C@]4(C)[C@]31CO1`, the Potency was 0.126 µM (active).
For `CC(=O)OC[C@]12C[C@H](OC(=O)CC(C)C)C(C)=C[C@H]1O[C@@H]1[C@H](O)[C@@H](O)[C@@]2(C)[C@]12CO2`, the Potency was 1.58 µM (active).
`Cc1c(Cl)c(OCC(=O)N2CCN(C)CC2)nc2sc(C(=O)NC3CC3)c(N)c12`: the Potency entry was “inactive”.
As for `C[C@]12CC[C@H](O)C[C@H]1CC[C@@H]1[C@@H]2[C@H](O)C[C@]2(C)[C@@H](c3ccc(=O)oc3)CC[C@]12O`, the Potency entry was “inactive”.
As for `C[C@H]1O[C@@H](n2cnc3c(N)ncnc32)C[C@@H]1O`, the Potency entry is “inactive”.
Same read-out and setting: in the case of `OCc1nnc2n1-c1ccc(Cl)cc1C(c1ccccc1Cl)=NC2` it was “inactive”; in that of `CC[C@H]1C2CC3[C@@H]4N(C)c5ccccc5[C@]45C[C@@H]([C@H]2[C@H]5O)N3[C@@H]1O`, “inactive”.
In the case of `CC1=CC2OC3[C@H](O)C[C@@](C)([C@]34CO4)[C@@]2(CO)[C@H](O)C1=O` (stereo not given in full), the Potency entry was “inactive”.
The same measure, in the same setting: then `CC(=O)O[C@H]1CC[C@@]2(CI)C(=CC[C@@H]3[C@@H]2CC[C@]2(C)C(=O)CC[C@@H]32)C1`, with “inactive”; and `C=C1[C@@H](C)[C@H]2[C@H](Cc3ccccc3)NC(=O)[C@]23OC(=O)/C=C/C(=O)CCC[C@@H](C)C/C=C/[C@H]3[C@@H]1O`, with “inactive”.
As for `C[C@H](CCC(=O)O)C[C@H](C)C[C@H](C)C(=O)/C=C(\O)[C@H](C)C[C@H](C)C/C=C/[C@@H](C)[C@@H](O)[C@@H](C)[C@@H](O)C[C@@H]1CC[C@@](C)([C@H]2CC[C@@](C)([C@@H](C)O)O2)O1`, the Potency entry was “inactive”.
Take `CN(C)c1cc2c(cc1Sc1nc3c(N)nccc3n1CCNCC(C)(C)C)OCO2`: the Potency was 11.2 µM (active).
The same measure, in the same setting: then `CC(C)(C)[C@]1(O)C[C@@H]2OC(=O)C[C@@]23C(=O)O[C@@H]2OC(=O)[C@@H](O)[C@]213`, with “inactive”; and `N#CC(O[C@@H]1O[C@H](CO)[C@@H](O)[C@H](O)[C@H]1O)c1ccccc1` (stereo not given in full), with “inactive”; and `CC(=O)O[C@H]1CN2CCC1CC2`, with “inactive”.
In the case of `CC(=O)OC[C@]12C[C@H](O)C(C)=C[C@H]1O[C@@H]1[C@H](O)[C@@H](OC(C)=O)[C@@]2(C)[C@]12CO2`, the Potency was 0.224 µM (active).
Same read-out and setting: in the case of `CC1=CC(=O)[C@@H](O)[C@]2(C)C3[C@@H](O)[C@@H]4OC(=O)[C@@H]([C@H]4C)[C@]3(C)C(=O)C[C@@H]12` (stereo not given in full) it was “inactive”.
Same read-out and setting: then `CC[C@@H]1C[C@H]2CC[C@H](O2)[C@H](C)C(=O)O[C@@H](C)C[C@@H]2CC[C@@H](O2)[C@@H](C)C(=O)O[C@H](CC)C[C@H]2CC[C@H](O2)[C@H](C)C(=O)O[C@@H](C)C[C@@H]2CC[C@@H](O2)[C@@H](C)C(=O)O1`, with “inactive”.

The next assay concerns OV90. The assay is described as above. The settings on record: Gynecologic cancer cell panel viability, ATPlite luminescence, 48 h; series mostly up to 57.5 µM. The essentials: as §1
(In general: In ATP-based viability assays light output follows the ATP content of the culture.)
In the case of `O=C(OC[C@H]1O[C@@H](Oc2ccc(O)cc2CO)[C@H](O)[C@@H](O)[C@@H]1O)c1ccccc1`, the Potency result is “inactive”.
As to `CC(=O)O[C@@H]1[C@@H](O)[C@H]2O[C@@H]3C=C(C)[C@@H](O)C[C@]3(CO)[C@]1(C)[C@]21CO1`, the Potency is 1.41 µM (active).
For `CC(C)(NC(=O)[C@@H](N)Cc1ccc(O)cc1)C(=O)N[C@@H](Cc1cc2ccccc2[nH]1)C(=O)N[C@@H](Cc1ccccc1)C(=O)O` (H-Y[Aib][Ala(indol-2-yl)]F-OH), the activity change, negative = cytotoxicity is 2.67% [at 11.6 µM] (inactive).
With `C=C1[C@@H](C)[C@H]2[C@H](Cc3ccccc3)NC(=O)[C@]23[C@H](OC(C)=O)/C=C/[C@](C)(O)C(=O)[C@@H](C)C/C=C/[C@H]3[C@@H]1O`, the Potency is 1.26 µM (active).
On to `COc1ccc2c3c([nH]c2c1)C(C=C(C)C)N1C(=O)C2CCCN2C(=O)C1C3` (stereo not given), for which the Potency entry is “inactive”.
Still for that read-out and setting: then `CC(=O)OC[C@]12C[C@H](OC(=O)CC(C)C)C(C)=C[C@H]1O[C@@H]1[C@H](O)[C@@H](OC(C)=O)[C@@]2(C)[C@@]12CO2`, with 2.51 µM (active).
In the case of `CN[C@@H]1C[C@H]2O[C@@](C)([C@@H]1OC)n1c3ccccc3c3c4c(c5c6ccccc6n2c5c31)C(=O)NC4`, the Potency is 0.316 µM (active).
As for `CC(=O)OC[C@]12C[C@H](OC(=O)CC(C)C)C(C)=C[C@H]1O[C@@H]1[C@H](O)C[C@@]2(C)[C@]12CO2`, the Potency is 4.47 µM (active).
With `COC1CC(O[C@H]2CC[C@]3(C)C4CC[C@]5(C)[C@@H](C6=CC(=O)OC6)[C@@H](OC(C)=O)C[C@]5(O)C4CC[C@@H]3C2)OC(C)C1O[C@@H]1O[C@H](CO)[C@@H](O)[C@H](O)[C@H]1O` (stereo not given in full), the Potency is 3.16 µM (active).
For `Cc1c(Cl)c(OCC(=O)N2CCN(C)CC2)nc2sc(C(=O)NC3CC3)c(N)c12`, the Potency entry was “inactive”.
Same read-out and setting: in the case of `CO[C@H]1[C@H](O)[C@H](O[C@H]2CC[C@]3(C=O)C4CC[C@]5(C)[C@H](C6=CC(=O)OC6)CC[C@]5(O)C4CC[C@@H]3C2)O[C@@H](C)[C@@H]1O` (stereo not given in full) it was 0.282 µM (active); in that of `C[C@H]1O[C@@H](O[C@H]2CC[C@]3(C=O)C4CC[C@]5(C)[C@@H](C6=CC(=O)OC6)CC[C@]5(O)[C@@H]4CC[C@]3(O)C2)C[C@@H](O)[C@@H]1O` (stereo not given in full), 0.316 µM (active).
Still for that read-out and setting: in the case of `COC1CC(O[C@H]2CC[C@]3(C=O)C4CC[C@]5(C)[C@@H](C6=CC(=O)OC6)CC[C@]5(O)[C@@H]4CC[C@@H]3C2)OC(C)C1O[C@@H]1O[C@H](CO)[C@@H](O[C@@H]2O[C@H](CO)[C@@H](O)[C@H](O)[C@H]2O)[C@H](O)[C@H]1O` (stereo not given in full) it was 1.58 µM (active); in that of `C[C@]12CC[C@H](O)C[C@H]1CC[C@@H]1[C@@H]2[C@H](O)C[C@]2(C)[C@@H](c3ccc(=O)oc3)CC[C@]12O`, 0.355 µM (active); in that of `CC1=C[C@H]2O[C@@H]3[C@H](O)[C@@H](O)[C@](C)([C@@]2(CO)C[C@@H]1O)[C@]31CO1`, 8.91 µM (active).
For the molecule `C[C@H]1O[C@@H](n2cnc3c(N)ncnc32)C[C@@H]1O`, the Potency result is “inactive”.
On the same count and under the same terms, then `OCc1nnc2n1-c1ccc(Cl)cc1C(c1ccccc1Cl)=NC2`, with “inactive”.
Still for that read-out and setting: in the case of `CC[C@H]1C2CC3[C@@H]4N(C)c5ccccc5[C@]45C[C@@H]([C@H]2[C@H]5O)N3[C@@H]1O` it was “inactive”.
On to `CC[C@@]1(O)C(=O)OCc2c1cc1n(c2=O)Cc2cc3c(OC)cccc3nc2-1`, for which the Potency was 1.12 µM (active).
Turning to `CC(=O)O[C@H]1CC[C@@]2(CI)C(=CC[C@@H]3[C@@H]2CC[C@]2(C)C(=O)CC[C@@H]32)C1`, the Potency entry was “inactive”.
Still for that read-out and setting: then `C[C@H]1C/C=C/[C@H]2[C@@H]3O[C@]3(C)[C@@H](C)[C@H]3[C@H](Cc4ccccc4)NC(=O)[C@]32OC(=O)O/C=C/[C@@](C)(O)C1=O`, with “inactive”; and `CC(C)(C)[C@]1(O)C[C@@H]2OC(=O)C[C@@]23C(=O)O[C@@H]2OC(=O)[C@@H](O)[C@]213`, with “inactive”; and `N#CC(O[C@@H]1O[C@H](CO)[C@@H](O)[C@H](O)[C@H]1O)c1ccccc1` (stereo not given in full), with “inactive”.
In the case of `COC1CC(O[C@H]2CC[C@]3(C)C4CC[C@]5(C)[C@@H](C6=CC(=O)OC6)[C@@H](OC(C)=O)C[C@]5(O)C4CC[C@@H]3C2)OC(C)C1O` (stereo not given in full), the Potency was 3.16 µM (active).
Consider `CC(=O)O[C@H]1CN2CCC1CC2`, for which the Potency entry was “inactive”.
On the same count and under the same terms, in the case of `CC(=O)OC[C@]12C[C@H](O)C(C)=C[C@H]1O[C@@H]1[C@H](O)[C@@H](OC(C)=O)[C@@]2(C)[C@]12CO2` it was 12.6 µM (active); in that of `CC[C@@H]1C[C@H]2CC[C@H](O2)[C@H](C)C(=O)O[C@@H](C)C[C@@H]2CC[C@@H](O2)[C@@H](C)C(=O)O[C@H](CC)C[C@H]2CC[C@H](O2)[C@H](C)C(=O)O[C@@H](C)C[C@@H]2CC[C@@H](O2)[C@@H](C)C(=O)O1`, 0.398 µM (active).
